# Measured values as given in PubChem BioAssay.
# Activity calls are given as the source filed them. Rule as the data show it: active = inhibition above about 25%; inactive = the rest.
# Assay: VP16 transactivation inhibitors, counter-screen for SRC1 inhibitor project, cell-based, luminescence, high throughput (AID 588824)
# Conditions: cell-based VP16 transactivation luciferase luminescence; at 3.6 µM; active compounds read high
row,SMILES,inhibition
1,CN(C)/C=C/C(=O)c1ccn(S(=O)(=O)c2ccccc2)c1,-2.37% (inactive)
2,CN(C)c1ccc(Sc2ccc3nc(N)nc(N)c3c2)cc1,27.5% (active)
3,COc1ccc(-c2nc(N3CCOCC3)nc3n[nH]c(N)c23)cc1,17.9% (inactive)
4,CCC(Cc1ccccc1)NC(=O)CCNS(=O)(=O)c1cc(Br)cnc1N (stereo not given),5.04% (inactive)
5,CN(C)S(=O)(=O)c1ccc(Cl)c(NC(=O)CN2C(=O)NC(C)(C3CC3)C2=O)c1 (stereo not given),-2.88% (inactive)
6,CSc1nc(N)nc2c1ncn2CC(=O)N1CCN(Cc2c(C)cc(C)cc2C)CC1,34.5% (active)
7,NS(=O)(=O)c1ccc(N=Nc2c(O)[nH]c3ccc(Br)cc23)cc1,5.38% (inactive)
8,NC(=O)[C@H]1CC2(CC(c3cccc(NC(=O)COc4ccc(Cl)cc4)c3)=NO2)CN1C(=O)Cc1ccc([N+](=O)[O-])cc1 (stereo not given in full),39.5% (active)
9,COCCn1c(SCCCC(=O)c2ccc(Br)cc2)nnc1-c1ccncc1,25.2% (inactive)
10,COc1cccc(CNc2nc(NCc3cccs3)nc3ccsc23)c1,2.77% (inactive)
11,Cc1ccc(S(=O)(=O)N(C)c2ccc(C(=O)N3CCN(Cc4ccc5c(c4)OCO5)CC3)cc2)cc1,30% (active)
12,CC1(c2ccc3ccccc3c2)NC(=O)N(CC(=O)N2CCN(Cc3ccccc3)CC2)C1=O (stereo not given),37.1% (active)
13,O=C(N/N=C/c1ccc(O)cc1)c1ccc(COc2cc(Cl)ccc2Cl)o1,30.3% (active)
14,O=C(CSc1nc2[nH]ncc2c(=O)[nH]1)N1CCCCC1,-6.86% (inactive)
15,COc1ccccc1NC(=O)NC1(C(=O)N2CCCCC2)CCCCC1,10.3% (inactive)
16,COc1cccc(CNC(=O)C2CCCN(S(C)(=O)=O)C2)c1 (stereo not given),8.47% (inactive)
17,COc1ccc(CNC(=O)c2cccc3c(-c4cccnc4)coc23)cc1OC,43.8% (active)
18,CN(Cc1ccccc1)C(=O)c1ccc(NC(=O)Cc2ccc(NC(=O)C3CCCN(C(=O)CCc4ccccc4)C3)cc2)cc1 (stereo not given),37.6% (active)
19,CN(C)CCNc1ccc2nnn3c4ccc(O)cc4c(=O)c1c23,50.6% (active)
20,CCCOc1ccc(Cc2c(Cl)nc(SC)nc2NC)cc1,24.6% (inactive)

row,SMILES,inhibition
1,CC(=O)N1CCc2c(sc(NC(=O)C3CCCN3S(=O)(=O)c3cccs3)c2C(N)=O)C1 (stereo not given),-1.35% (inactive)
2,O=C(Nc1nonc1NC(=O)c1cccs1)c1cccs1,21.9% (inactive)
3,CN(C(=O)c1cccc(NC(=O)Cc2ccc(NC(=O)C3CCCN(C(=O)CCc4ccccc4)C3)cc2)c1)C1CCCCC1 (stereo not given),28% (active)
4,C#Cc1ccc(NC(=O)C2(C)CCN2C(=O)Cc2ccc(-c3ccccc3)cc2)cc1 (stereo not given),36.2% (active)
5,O=C1NC[C@H](c2ccccc2)OC(=O)[C@@H](Cc2ccc(F)cc2)C/C=C\C[C@H]1CC(=O)N(CCO)Cc1ccccc1,-0.29% (inactive)
6,COc1cccc2c1C(=O)c1c(O)c3c(c(O)c1C2=O)CC(O)(C(C)=O)CC3OC1CC(O)C(O)C(C)O1 (stereo not given),16.4% (inactive)
7,COc1ccc(Oc2nc3c(c(=O)n(C)c(=O)n3C)n2C)cc1,16.6% (inactive)
8,Cc1sc2ncnc(NCC3COc4ccccc4O3)c2c1C (stereo not given),26.2% (active)
9,Cc1ccc(S(=O)(=O)CC2CSc3nc4ccccc4n32)cc1 (stereo not given),33.3% (active)
10,CC1(C)CC(N2CCCC2)=CC(=[N+]2CCCC2)C1,23.9% (inactive)
11,CC(=O)NC(c1ccc(Cl)cc1Cl)c1ccc2cccnc2c1O (stereo not given),70.6% (active)
12,O=C(CSc1nnc(Cn2nnc3ccccc32)o1)N(Cc1ccc(F)cc1)c1ccccc1,38.8% (active)
13,COc1cccc2c1C(=O)c1c(O)c3c(c(O)c1C2=O)C[C@@](O)(C(=O)CO)C[C@@H]3OC1CC(N)C(O)C(C)O1 (stereo not given in full),71.4% (active)
14,COc1ccc(Cl)cc1NC(=O)CN(C)C(=O)c1ccc(COc2ccccc2)cc1,-12.9% (inactive)
15,O=C(c1nnsc1S(=O)c1ccc(Cl)cc1)N1CCOCC1 (stereo not given),-6.26% (inactive)
16,Cc1cccc(-n2c(CNC(=O)c3ccccc3)nnc2SCC(=O)Nc2nccs2)c1,4.71% (inactive)
17,Cc1ccc(C#CC[N+]2(CC#Cc3ccc(C)cc3)CCCCC2)cc1,36.3% (active)
18,S=C(NC1CCCCC1)N1CCOCCOCCN(C(=S)NC2CCCCC2)CCOCCOCC1,7.75% (inactive)
19,O=C(NC1CCCCC1)C(c1ccc(F)cc1)N(CCCN1CCOCC1)C(=O)c1ccc(CN2CCOCC2)o1 (stereo not given),3.53% (inactive)
20,CCN(CC)S(=O)(=O)c1cc(NC(=O)CNc2cccc(S(=O)(=O)N3CCCC3)c2)ccc1C,32.8% (active)
